Assay results published in PubChem BioAssay (NCATS).
“And” between values parts separate entries of the source, which are not always exact repeats. Identical values can stand only once. Records with an inconclusive call do not appear. A structure can be active in one record and inactive in another. The source made the active and inactive calls. Unless noted, the call rests on the fitted dose curve; in most records, active means well fitted curve in either direction with a large enough effect (not every such curve was filed as active); inconclusive means small, poorly fitted or top-dose-only effect, or another doubt; inactive means flat fitted curve, though single readings scatter.

Legend:
[1] = AP1 Signaling Pathway (AID 357);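 further: ME-180 reporter cells stimulated with EGF at its EC50 level; on the % scale 0 is the no-effect control and ±100 the full control effect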
Summary of the method: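 AP-1-bla ME-180 cells, Opti-MEM + 0.5% dialyzed FBS, plated overnight 37 °C. Cpd titration + EC50 EGF, 5 h 37 °C. CCF4 2.5 h RT; ex 405, em 460/530 ratio → %activity, AC50.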

[2] = biological target: Cytochrome P450 1A2 (Homo sapiens) (UniProt P05177); test: p450-cyp1a2 (AID 410; calls by dose curve; further: potency means the concentration at half of the fitted maximal effect;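 on activity change, negative = inhibition: -100% = full effect of reference inhibitor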)
Summary of the method: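 Luminescent demethylation readout: Luciferin-ME (100uM, equal to Km) turned over by 20nM CYP1A2 for 60 min at room temperature after NADPH regeneration addition, following 10 min compound preincubation. Normalization used 57 uM furafylline as full inhibition.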

[3] = Cell Viability - BJ (AID 421; calls by dose curve;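 further: potency means the concentration at half of the fitted maximal effect; cells exposed to compound for 40 hours at 37 °C before readout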); conditions: BJ fibroblast viability, qHTS
Summary of the method: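 Quantitative HTS: ATP depletion in BJ cells after 40 hr compound exposure in complete culture medium, detected with CellTiter-Glo; AC50 from standard Hill fits.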

[4] = Cell Viability - Hek293 (AID 427;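 active means compounds whose dose-response curve shows a full or clear partial loss of cell viability, called from curve shape rather than a numeric limit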;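 further: potency means the concentration at half of the fitted maximal effect; cells exposed to compound for 40 hours at 37 °C before reading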); conditions: qHTS
Summary of the method: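 AC50 values derive from Hill-modelled concentration-response of ATP-based luminescence, normalized between DMSO-only and 100 uM tamoxifen controls. Cells were exposed in complete culture medium for 40 hr at 37 °C before detection.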

[5] = Cell Viability - HepG2 (AID 433; calls by dose curve;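 further: potency means the concentration at half of the fitted maximal effect; potency for ATP loss meaning cytotoxicity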); conditions: qHTS
Summary of the method: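 HepG2 hepatocellular carcinoma cells (1500/well) were treated with compounds for 40 h at 37 °C in complete medium; intracellular ATP was read by CellTiter-Glo luminescence. Data were normalized to DMSO and 100 uM tamoxifen, and AC50 came from Hill fits.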

[6] = Cell Viability - MRC5 (AID 434; calls by dose curve;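 further: potency means the concentration at half of the fitted maximal effect; potency reflects cytotoxicity seen as loss of intracellular ATP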); conditions: MRC5 lung fibroblast viability, qHTS
Summary of the method: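 AC50 values come from Hill-equation fits of intracellular ATP loss, measured by CellTiter-Glo luminescence. Normal lung fibroblasts (MRC5) had 40 hr compound treatment at 37 C, normalized between DMSO and 100 uM tamoxifen.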

[7] = NFAT Signaling Pathway (AID 444); conditions: Jurkat NFAT-bla M1, carbachol, beta-lactamase ratio, 5 h;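 further: carbachol stimulus at about its EC50 of 1 µM final; on the % scale 0 is the no-effect control and ±100 the full control effect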
Summary of the method: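 Read-out: CCF4 FRET ratio (460 nm/530 nm) after 1 h RT dye loading, used for %activity and AC50 from titration series. Cells: Jurkat NFAT-β-lactamase/M1 line, treated with compound plus 1 uM carbachol for 5 h, 37 °C.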

[8] = Stat Signaling Pathway (AID 446);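 further: ME-180 cervical cancer cells given 40 pM IL-6 alongside compound; SIE-controlled beta-lactamase reporter measured as 460/530 nm FRET emission ratio; on the % scale 0 is the no-effect control and ±100 the full control effect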
Summary of the method: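 Overnight-plated ME-180 cells bearing a STAT Inducible Element beta-lactamase reporter; 5 h co-exposure to compound and 40 pM IL-6; values normalized to 300 pM IL-6 and 125 nM JAK inhibitor controls.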

[9] = biological target: Glucocorticoid receptor (Homo sapiens) (UniProt P04150); test: GR-EFC Redistribution (AID 451; calls by dose curve; further: potency means the concentration at half of the fitted maximal effect); conditions: CHO-K1 GR-EFC translocation, beta-gal luminescence, 2 h
Summary of the method: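 Translocation of GR-ED fusion to nuclear EA restores b-gal, read by luminescence after 1 h room-temperature detection. Engineered CHO-K1 biosensor cells, 1,000/well, exposed 2 h at 37 C to titrations up to 46 uM final.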

[10] = biological target: Mitogen-activated protein kinase 10 (Mus musculus) (UniProt Q61831); test: JNK3 AlphaScreen Assay (AID 530);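 further: kinase came from lysate of stimulated human HepG2 cells; signal reports phosphorylation of biotinylated GST-cJun 1-79 at Ser73 with 10 µM ATP; on the % scale 0 is the no-effect control and ±100 the full control effect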
Summary of the method: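 qHTS titrations with 15 min compound pre-incubation before adding ATP (10 uM final). Read-out: AlphaScreen of Ser73-phosphorylated biotin-GST-cJun using HepG2 lysate JNK3 activated by IL-1β and TNFα.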

[11] = Cell Viability - N2a (AID 540; active means well fitted curve in the direction sought with a large enough effect; an effect the other way counts as inactive or inconclusive;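 further: plate controls were DMSO alone for no effect and tamoxifen control for full effect; nearly all actives have a fitted effect of over 45% in size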); conditions: N2a mouse neuroblastoma cell viability; activity change, negative = cytotoxicity: at 92.2 µM (top of the series)
Summary of the method: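 CellTiter-Glo ATP luminescence, read 20 min after reagent at room temperature, reported viability following 40 h compound treatment at 37 °C. N2a mouse neuroblastoma cells seeded 1500/well; Hill equation gave AC50.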

[12] = Cell Viability - NIH 3T3 (AID 541; active means well fitted curve in the direction sought with a large enough effect; an effect the other way counts as inactive or inconclusive;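 further: plate controls were DMSO alone for no effect and tamoxifen positive control for full effect; nearly all actives have a fitted effect of over 25% in size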); conditions: NIH 3T3 cell viability, qHTS; activity change, negative = cytotoxicity: at 92.2 µM (top of the series)
Summary of the method: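 Intracellular ATP (CellTiter-Glo luminescence, 20 min at room temperature) measured after 40 hr compound exposure at 37 °C of 1000 NIH 3T3 mouse fibroblasts/well in complete medium; AC50 derived by Hill-equation modelling of qHTS concentration-response curves.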

[13] = Cell Viability - HUV-EC-C (AID 542; active means well fitted curve in the direction sought with a large enough effect; an effect the other way counts as inactive or inconclusive; further: on the % scale 0 is the no-effect control and ±100 the full control effect; nearly all actives have a fitted effect of over 35% in size)
Summary of the method: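 CellTiter-Glo luminescence measured ATP loss in HUV-EC-C cells (1000/well) after 40 hr compound exposure at 37 °C, in complete culture medium. Concentration-response data were Hill-fitted to give AC50.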

[14] = Cell Viability - H-4-II-E (AID 543; active means well fitted curve in the direction sought with a large enough effect; an effect the other way counts as inactive or inconclusive; further: on the % scale 0 is the no-effect control and ±100 the full control effect; nearly all actives have a fitted effect of over 35% in size)
Summary of the method: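 CellTiter-Glo luminescence (intracellular ATP) measured after 40 h compound exposure at 37 °C in H-4-II-E rat hepatoma cells seeded at 1500/well. Values are AC50s fitted with the standard Hill equation.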

[15] = Cell Viability - Renal Proximal Tubule (AID 545; active means well fitted curve in the direction sought with a large enough effect; an effect the other way counts as inactive or inconclusive;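 further: 0% = DMSO only and -100% = 100 µM tamoxifen; nearly all actives have a fitted effect of over 40% in size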)
Summary of the method: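 Primary rat renal proximal tubule cells (1000/well) were treated with compounds for 40 hr at 37 °C in complete medium. Intracellular ATP was measured by CellTiter-Glo luminescence, and AC50 values came from Hill-equation fits of concentration-response data.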

[16] = Cell Viability - Jurkat (AID 426;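 active means dose-dependent loss of cell ATP signal giving a full or clear fitted curve, ranked by lower potency value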;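 further: potency means the concentration at half of the fitted maximal effect; cells exposed to compound for 40 hours at 37 °C before ATP read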); conditions: qHTS
Summary of the method: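 Cytotoxicity taken as drop in cellular ATP (CellTiter-Glo luminescence, 20 min room temperature) after 40 hr, 37C treatment of 5000 Jurkat Clone E6-1 cells per well; concentration-response fitted with Hill equation for AC50.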

[17] = Cell Viability - SK-N-SH (AID 435; calls by dose curve; further: potency means the concentration at half of the fitted maximal effect); conditions: SK-N-SH neuroblastoma cell viability qHTS
Summary of the method: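 SK-N-SH human neuroblastoma cells (1500/well) were exposed to compounds in complete medium for 40 h at 37 °C, and intracellular ATP was then measured by CellTiter-Glo luminescence. AC50 was taken from Hill fits, normalized to DMSO and 100 uM tamoxifen.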

[18] = Cell Viability - SH-SY5Y (AID 544; active means well fitted curve in the direction sought with a large enough effect; an effect the other way counts as inactive or inconclusive; further: nearly all actives have a fitted effect of over 55% in size; further: potency means the concentration at half of the fitted maximal effect;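 on viability change, negative = cytotoxic: 0% = DMSO alone and -100% = 100 µM tamoxifen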); conditions: SH-SY5Y neuroblastoma cell viability; viability change, negative = cytotoxic: at 92.2 µM (top of the series)
Summary of the method: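 Cytotoxicity measured via ATP-dependent luciferase luminescence (CellTiter-Glo) following 40 h, 37 °C exposure of 1500 SH-SY5Y cells per well. Concentration-response data were fitted with the standard Hill equation to give AC50.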

[19] = biological target: Glucocorticoid receptor (Homo sapiens) (UniProt P04150); test: GR-GFP Redistribution (AID 450;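 active means compounds whose dose series gives a full or clear partial fitted curve of increased nuclear translocation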; further: potency means the concentration at half of the fitted maximal effect); conditions: U2OS GR-GFP nuclear translocation, laser cytometry, 2 h
[20] = biological target: Lysosomal acid glucosylceramidase (Homo sapiens) (UniProt P04062); test: Glucocerebrosidase-p2 (AID 348; in the data active means potency below about 10 µM; further: potency means the concentration at half of the fitted maximal effect); conditions: purified GBA, blue fluorogenic substrate, 40 min
Summary of the method: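 Normal human glucocerebrosidase (0.2 nM) with blue fluorogenic substrate (80 uM final) in citrate/phosphate pH 5.9 with 10mM sodium taurocholate, 0.01% tween-20; 40 min RT, NaOH/glycine stop; fluorescence Ex 365/Em 440; AC50 from a titration from 0.6 nM upwards.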

Cytochrome P450 1A2 (Homo sapiens), sequence (P05177 whole entry, looked up): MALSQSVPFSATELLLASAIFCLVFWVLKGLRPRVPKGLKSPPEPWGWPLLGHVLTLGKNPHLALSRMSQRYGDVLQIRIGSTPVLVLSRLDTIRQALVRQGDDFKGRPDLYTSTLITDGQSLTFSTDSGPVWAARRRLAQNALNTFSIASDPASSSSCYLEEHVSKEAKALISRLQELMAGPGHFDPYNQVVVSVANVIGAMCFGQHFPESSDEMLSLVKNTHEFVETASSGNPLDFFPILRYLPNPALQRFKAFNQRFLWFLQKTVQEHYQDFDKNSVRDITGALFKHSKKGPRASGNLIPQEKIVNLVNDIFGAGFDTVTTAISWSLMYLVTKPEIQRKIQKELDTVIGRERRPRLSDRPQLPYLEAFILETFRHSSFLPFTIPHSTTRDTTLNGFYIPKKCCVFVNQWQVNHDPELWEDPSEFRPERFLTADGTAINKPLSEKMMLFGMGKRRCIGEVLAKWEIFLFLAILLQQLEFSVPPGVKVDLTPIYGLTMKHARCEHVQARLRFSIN
Glucocorticoid receptor (Homo sapiens), sequence (P04150 whole entry, looked up, the tested form may be a part): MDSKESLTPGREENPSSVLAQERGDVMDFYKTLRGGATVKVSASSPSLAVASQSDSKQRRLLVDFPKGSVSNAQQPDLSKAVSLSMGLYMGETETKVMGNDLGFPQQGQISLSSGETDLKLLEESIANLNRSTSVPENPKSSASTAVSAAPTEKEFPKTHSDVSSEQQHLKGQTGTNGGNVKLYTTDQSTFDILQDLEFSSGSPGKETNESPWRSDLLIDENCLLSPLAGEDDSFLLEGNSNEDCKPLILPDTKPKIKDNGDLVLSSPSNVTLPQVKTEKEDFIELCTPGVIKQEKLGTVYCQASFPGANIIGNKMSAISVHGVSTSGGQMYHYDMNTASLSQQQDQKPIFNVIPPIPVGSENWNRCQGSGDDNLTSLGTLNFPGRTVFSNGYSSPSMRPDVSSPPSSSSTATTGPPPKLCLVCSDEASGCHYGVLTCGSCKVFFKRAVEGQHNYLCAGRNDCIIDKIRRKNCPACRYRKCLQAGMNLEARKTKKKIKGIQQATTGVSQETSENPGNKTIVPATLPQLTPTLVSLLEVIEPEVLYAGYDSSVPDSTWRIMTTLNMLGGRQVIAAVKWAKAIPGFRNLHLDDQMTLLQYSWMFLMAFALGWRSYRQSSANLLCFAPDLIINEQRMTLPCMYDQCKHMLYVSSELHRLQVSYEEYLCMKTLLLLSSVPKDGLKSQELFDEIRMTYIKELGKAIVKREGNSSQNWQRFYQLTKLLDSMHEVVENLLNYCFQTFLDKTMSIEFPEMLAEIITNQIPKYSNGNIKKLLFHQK
Lysosomal acid glucosylceramidase (Homo sapiens), sequence (P04062 whole entry, looked up): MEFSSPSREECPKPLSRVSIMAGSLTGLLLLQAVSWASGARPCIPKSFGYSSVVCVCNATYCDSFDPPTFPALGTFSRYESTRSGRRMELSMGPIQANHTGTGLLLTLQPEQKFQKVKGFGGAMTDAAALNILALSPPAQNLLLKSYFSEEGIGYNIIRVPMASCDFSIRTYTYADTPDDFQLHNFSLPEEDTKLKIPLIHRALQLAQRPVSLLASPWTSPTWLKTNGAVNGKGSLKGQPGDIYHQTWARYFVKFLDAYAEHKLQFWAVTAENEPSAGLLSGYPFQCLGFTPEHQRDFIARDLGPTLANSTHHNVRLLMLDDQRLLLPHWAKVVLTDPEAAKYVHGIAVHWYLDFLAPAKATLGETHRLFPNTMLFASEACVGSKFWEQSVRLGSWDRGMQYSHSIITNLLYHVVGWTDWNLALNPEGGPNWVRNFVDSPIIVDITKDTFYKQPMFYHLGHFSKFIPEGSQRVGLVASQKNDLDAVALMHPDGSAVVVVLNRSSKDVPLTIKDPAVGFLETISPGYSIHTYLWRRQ

N[C@@H](Cc1c[nH]c2ccc(O)cc12)C(=O)O
outcome [1]: inactive | Potency [2]: inactive | Potency [3]: > 92 µM (inactive) | Potency [4]: > 92 µM (inactive) | Potency [5]: > 92 µM (inactive) | Potency [6]: > 92 µM (inactive) | activity change, negative = inhibition ([7]; at 38 µM (top of the series)): -5.52% (inactive) | outcome [8]: inactive | Potency [9]: > 46 µM (inactive) | outcome [10]: inactive | activity change, negative = cytotoxicity [11]: -0.161% (inactive) | Potency [12]: inactive | outcome [13]: inactive | Potency [14]: inactive | Potency [15]: inactive

Cc1cn([C@H]2C[C@H](N=[N+]=[N-])[C@@H](CO)O2)c(=O)[nH]c1=O
outcome [1]: inactive | Potency [3]: > 92 µM (inactive) | Potency [16]: > 92 µM (inactive) | Potency [4]: > 92 µM (inactive) | Potency [5]: > 92 µM (inactive) | Potency [6]: > 92 µM (inactive) | Potency [17]: > 92 µM (inactive) | activity change, negative = inhibition ([7]; at 17.2 µM (top of the series)): 15.9% (inactive) | outcome [8]: inactive | outcome [10]: inactive | activity change, negative = cytotoxicity [11]: -7.33% (inactive) | Potency [12]: inactive | outcome [13]: inactive | Potency [14]: inactive | Potency [18]: inactive | Potency [15]: inactive

O=C(Nc1ccc([N+](=O)[O-])cc1Cl)c1cc(Cl)ccc1O
outcome [1]: inactive | Potency [2]: 3.98 µM (active) and 1.26 µM (active) | activity change, negative = inhibition ([7]; at 17.2 µM (top of the series)): -101% (active) | activity change, negative = inhibition ([7]; at 38 µM (top of the series)): -89.8% (active) | Potency [19]: > 46 µM (inactive) and > 20.6 µM (inactive) | Potency [9]: > 46 µM (inactive) and > 20.6 µM (inactive) | outcome [10]: inactive

Nc1nc2c(ncn2COC(CO)CO)c(=O)[nH]1
outcome [1]: inactive | Potency [2]: inactive | activity change, negative = inhibition ([7]; at 17.2 µM (top of the series)): 3.07% (inactive) | activity change, negative = inhibition ([7]; at 38 µM (top of the series)): -0.352% (inactive) | outcome [8]: inactive | Potency [9]: > 46 µM (inactive) and > 20.6 µM (inactive) | outcome [10]: inactive

Cn1ccc2cc3c(cc21)CCN3C(=O)Nc1cccnc1
outcome [1]: inactive | Potency [2]: 25.1 nM (active) and 3.98 nM (active) | activity change, negative = inhibition ([7]; at 38 µM (top of the series)): -1.4% (inactive) | outcome [8]: inactive | Potency [9]: > 46 µM (inactive) | outcome [10]: inactive

Nc1c2c(nc3ccccc13)CCCC2
outcome [1]: inactive | Potency [2]: 3.16 µM (active) and 794 nM (active) and 501 nM (active) | Potency [3]: > 92 µM (inactive) | Potency [4]: > 92 µM (inactive) | Potency [5]: > 92 µM (inactive) | Potency [6]: > 92 µM (inactive) | Potency [17]: > 92 µM (inactive) | outcome [8]: inactive | outcome [10]: inactive | activity change, negative = cytotoxicity [11]: -21.2% (inactive) | Potency [12]: inactive | outcome [13]: inactive | Potency [18]: inactive | Potency [15]: inactive

CCC1(c2ccccc2)C(=O)NCNC1=O
outcome [1]: inactive | Potency [2]: inactive | Potency [3]: > 92 µM (inactive) | Potency [16]: > 92 µM (inactive) | Potency [4]: > 92 µM (inactive) | Potency [5]: > 92 µM (inactive) | Potency [6]: > 92 µM (inactive) | Potency [17]: > 92 µM (inactive) | activity change, negative = inhibition ([7]; at 17.2 µM (top of the series)): -2.38% (inactive) and -28.2% (inactive) | activity change, negative = inhibition ([7]; at 38 µM (top of the series)): 0.117% (inactive) | outcome [8]: inactive | Potency [9]: > 46 µM (inactive) and > 20.6 µM (inactive) | outcome [10]: inactive | activity change, negative = cytotoxicity [11]: -14.7% (inactive) | Potency [12]: inactive | outcome [13]: inactive | Potency [14]: inactive | Potency [18]: inactive | Potency [15]: inactive

Cc1cn([C@H]2C=C[C@@H](CO)O2)c(=O)[nH]c1=O
outcome [1]: inactive | Potency [3]: > 92 µM (inactive) | Potency [16]: > 92 µM (inactive) | Potency [4]: > 92 µM (inactive) | Potency [5]: > 92 µM (inactive) | Potency [6]: > 92 µM (inactive) | Potency [17]: > 92 µM (inactive) | activity change, negative = inhibition ([7]; at 17.2 µM (top of the series)): 6.73% (inactive) | outcome [8]: inactive | outcome [10]: inactive | activity change, negative = cytotoxicity [11]: 11.8% (inactive) and 9.96% (inactive) | Potency [12]: inactive | outcome [13]: inactive | Potency [14]: inactive | Potency [18]: inactive | Potency [15]: inactive

CN(C)CCC=C1c2ccccc2C=Cc2ccccc21
Potency [20]: > 11.4 µM (inactive) | Potency [2]: inactive and 12.6 µM (active) | activity change, negative = inhibition ([7]; at 7.69 µM (top of the series)): -78.7% (active) | outcome [8]: inactive | Potency [9]: > 46 µM (inactive) and > 20.6 µM (inactive) and > 9.22 µM (inactive) | outcome [10]: inactive

CC(COc1ccccc1)N(CCCl)Cc1ccccc1 (centres undefined)
outcome [1]: inactive | Potency [3]: > 92 µM (inactive) | Potency [5]: 38.6 µM (active) | Potency [6]: > 92 µM (inactive) | outcome [8]: inactive | Potency [19]: > 20.6 µM (inactive) | outcome [10]: inactive | activity change, negative = cytotoxicity [11]: -85.6% (active) | Potency [18]: 31.6 µM (active)

Nc1nnc(-c2cccc(Cl)c2Cl)c(N)n1
outcome [1]: inactive | Potency [2]: inactive | activity change, negative = inhibition ([7]; at 17.2 µM (top of the series)): -16.5% (inactive) | activity change, negative = inhibition ([7]; at 38 µM (top of the series)): 15.4% (inactive) | outcome [8]: inactive | outcome [10]: inactive

NS(=O)(=O)c1cc2c(cc1Cl)NCNS2(=O)=O
outcome [1]: inactive | Potency [3]: > 92 µM (inactive) | Potency [16]: > 92 µM (inactive) | Potency [4]: > 92 µM (inactive) | Potency [5]: > 92 µM (inactive) | Potency [6]: > 92 µM (inactive) | Potency [17]: > 92 µM (inactive) | activity change, negative = inhibition ([7]; at 17.2 µM (top of the series)): 3.92% (inactive) and 9.7% (inactive) | activity change, negative = inhibition ([7]; at 38 µM (top of the series)): 0.292% (inactive) | outcome [8]: inactive | Potency [9]: > 46 µM (inactive) and > 20.6 µM (inactive) | outcome [10]: inactive | activity change, negative = cytotoxicity [11]: -6.72% (inactive) | Potency [12]: inactive | outcome [13]: inactive | Potency [14]: inactive | Potency [18]: inactive | Potency [15]: inactive
